Most compounds without a hit are left out; they make up all but 1.6% or so of the library.
SUMO HTRF inh – inhibitors of in vitro SUMOylation cascade, primary screen, biochemical, HTRF, uHTS; SUMO-conjugating enzyme UBC9 (Homo sapiens), P63279; HTRF SUMOylation assay, SAE1/SAE2 + UBC9; inhibition, % at 35 µM; 290,000 tested, 0.36% active; AID 2006, 2009; in the data active = inhibition above about 50%, passing the limit was not always enough
NSD2 HMT inh – NSD2 histone methyltransferase inhibitors, primary screen, biochemical, AlphaScreen, single concentration, set 2. NSD2 peptide methylation, 120 min. inhibition, % at 12.5 µM. 310,000 tested, 0.54% active. AID 743445, 2014; in the data active = inhibition above about 50%
CASP6 VEID inh – human caspase-6 inhibitors, primary screen, biochemical, VEID-R110 fluorescence, single point, set 2. 350,000 tested, 0.53% active. inhibition, % at 12.5 µM. purified caspase-6, Z-VEID-R110 cleavage fluorescence. P55212;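 active = mean inhibition across replicates at least about 35%, with every replicate also reaching that limit, limit read from the data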;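 note: 0% = median of neutral control wells and 100% = no fluorescence left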
SIRT5 inh – SIRT5 desuccinylase inhibitors, primary screen, biochemical, fluorescence imaging, single point, set 5. NAD-dependent protein deacylase sirtuin-5, mitochondrial (Homo sapiens), Q9NXA8. Purified SirT5, succinyl-peptide AMC, trypsin-coupled fluorescence. inhibition, % at 15 µM. 330,000 tested, 1.1% active. AID 652115, 2013; in the data active = inhibition above about 15%
* marks the source's active call; other numbers are inactive results; nt = no result shown.

SMILES	SUMO HTRF inh	NSD2 HMT inh	CASP6 VEID inh	SIRT5 inh
CN(C[C@H]1[C@@H](c2ccc(C3=CCCC3)cc2)[C@@H](CO)N1CCC(F)(F)F)S(C)(=O)=O	nt	nt	nt	24.7*
C[C@@H]1CN([C@@H](C)CO)C(=O)c2cccc(NC(=O)c3nc4ccccc4s3)c2O[C@@H]1CN(C)Cc1ccc(C(F)(F)F)cc1	nt	nt	-0.2	18.3*
Cc1ccccc1-c1ccccc1[C@H]1[C@@H](C#N)N(C(=O)c2ccccc2)[C@@H]1CO	nt	nt	0.4	26.2*
CCCC(=O)Nc1ccc2c(c1)C(=O)N(C)C[C@H](OC)[C@H](C)CN(Cc1ccccc1F)[C@H](C)CO2	nt	nt	-1.6	-7.0
COC(=O)[C@H]1[C@H](CO)[C@H]2Cn3c(ccc(C4=CCCCC4)c3=O)[C@H]2N1CCC(F)(F)F	nt	nt	0.9	-5.1
N#CCC(=O)Nc1ncc(Cc2ccccc2Cl)s1	1.1	-0.6	-3.8	15.4*
ON=Cc1cccn1-c1ccccc1	17.1	34.8	-3.1	-1.4
COc1ccc2c3c(n(C)c2c1)[C@@H](CO)N(C(=O)C1CCC1)CC31CN(C(=O)CN(C)C)C1	nt	nt	-2.8	15.0*
CC1=CS(=O)(=O)CC1Sc1nc(C)n[nH]1 (configuration not stated)	17.5	-7.0	6.0	-4.0
O=C(N[C@H]1C=C[C@@H](CC(=O)N2CCOCC2)O[C@H]1CO)c1cccc(F)c1	nt	nt	3.2	1.1
Cc1cc(C)c(C(=O)C(C)OC(=O)Cc2n[nH]c(=O)c3ccccc23)cc1C (configuration not stated)	13.6	-0.7	-2.0	15.4*
COc1ccc(S(=O)(=O)Nc2ccc3c(c2)C(=O)N([C@@H](C)CO)C[C@@H](C)[C@H](CN(C)Cc2ccc(Oc4ccccc4)cc2)O3)cc1	nt	nt	0.5	24.7*
CC1=CC(=O)c2ccccc2C1=O	-28.6	nt	4.1	-2.5
CC1(Oc2cnc(Cl)c3ccccc23)CCN(Cc2ccc(OC(F)(F)F)cc2)C1 (configuration not stated)	nt	6.0	45.5*	3.3
O=Cc1ccc(N2N=C(c3ccccc3)CC2c2ccccc2)cc1 (configuration not stated)	9.9	-9.4	-3.0	-12.2
C[C@@H]1CN([C@@H](C)CO)C(=O)c2cc(N(C)C)ccc2O[C@@H](C)CCCCO[C@@H]1CN(C)C(=O)Nc1ccccc1	nt	nt	4.3	16.0*
CC(=O)c1cccc(NC(=O)Cn2cnc(S(=O)(=O)N3CCCCC3)c2)c1	1.6	-0.8	0.0	5.0
C[C@H]1CCCCO[C@@H](CN(C)S(=O)(=O)c2cn(C)cn2)[C@@H](C)CN([C@@H](C)CO)C(=O)c2cc(NS(=O)(=O)c3cn(C)cn3)ccc2O1	nt	nt	-0.7	3.1
CN(C)c1ccc(/C=C2/SC(=O)N(CCN=C3NS(=O)(=O)c4ccccc43)C2=O)cc1	22.2	-1.9	0.1	18.1*
C[C@H](CO)N1C[C@H](C)[C@@H](CN(C)Cc2cccc(C(=O)O)c2)Oc2cc(C#CCC3CCCC3)ccc2S1(=O)=O	nt	nt	nt	15.9*
O=C(NC1CCC1)[C@H]1[C@H](CO)[C@H]2Cn3c(ccc(-c4ccccc4F)c3=O)[C@@H]1N2C(=O)CC1CC1	nt	nt	-0.4	10.3
COc1ccc(OC)c(NC(=O)CSc2nc3n[nH]c(C)c3c(=N)n2-c2cccc(Cl)c2C)c1	-15.7	3.7	0.4	-2.5
CC(=O)N(C)c1ccc(NC(=S)Nc2cccc3ccccc23)cc1	94.7*	4.7	8.4	6.2
C[C@@H]1CN([C@@H](C)CO)C(=O)Cc2cc(N(C)C)ccc2O[C@@H]1CN(C)C(=O)Nc1cccc2ccccc12	nt	nt	-0.6	-4.7
CCC(C)NC(=O)/C=C/c1cccs1 (configuration not stated)	-6.2	-1.6	-3.0	16.8*
SMILES	SUMO HTRF inh	NSD2 HMT inh	CASP6 VEID inh	SIRT5 inh
CO[C@H]1CN(C)C(=O)c2cc(NC(=O)C3CC3)ccc2OC[C@H](C)N(C(=O)c2ccccc2)C[C@H]1C	nt	nt	70.0*	-5.6
CCCNC(=O)N1CC2(CCN(C(=O)c3cccnc3)CC2)c2c([nH]c3cc(OC)ccc23)[C@H]1CO	nt	nt	2.1	2.9
O=C(c1[nH]c(C(F)(F)F)nc1-c1ccccc1)N1CCCN(Cc2ccc(F)cc2)CC1	nt	nt	-3.8	28.6*
Cc1ccc(S(=O)(=O)N(C)C[C@@H]2OCCCC[C@H](C)Oc3ccc(NS(=O)(=O)c4ccc(Cl)cc4)cc3C(=O)N([C@H](C)CO)C[C@H]2C)cc1	nt	nt	1.7	20.7*
O=C(Nc1ccc2nc(-c3ccco3)c(-c3ccco3)nc2c1)N1CCCCCC1	58.3*	nt	nt	nt
Cc1noc(C)c1S(=O)(=O)N(C)C[C@H]1OCCCC[C@H](C)Oc2ccc(NC(=O)Cc3ccccc3)cc2C(=O)N([C@@H](C)CO)C[C@H]1C	nt	nt	1.0	-3.6
C[C@@H]1CN([C@H](C)CO)S(=O)(=O)c2ccc(-c3ccc(C#N)cc3)cc2O[C@@H]1CN(C)Cc1ccccn1	nt	nt	nt	0.3
O=C(O)C1CSC(c2ccco2)N1 (configuration not stated)	6.3	37.7	85.8*	15.9*
COc1ccc(Cl)cc1S(=O)(=O)n1cnc2ccccc21	16.8	-1.5	nt	nt
